Experimental data: PubChem BioAssay (NCATS)
Inconclusive results are not listed. The call rests on the fitted dose curve; in most records, active means well fitted activation curve with a large enough effect; inconclusive means small, poorly fitted or top-dose-only effect; inactive means no such curve, though single readings can be large or run the other way.

Target: Rap guanine nucleotide exchange factor 3 (Homo sapiens) (UniProt O95398)
Experiment: Confirmatory qHTS for agonist of cAMP-regulated guanine nucleotide exchange factor 3 (EPAC1) (AID 1645881);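 further: EPAC1 catalysed release of BODIPY-GDP from Rap1B seen as fluorescence loss; 100% = effect of cAMP agonist control; nearly all actives have a fitted effect of over 75% in size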
Details: EPAC1 Rap1B BODIPY-GDP exchange fluorescence; series mostly up to 154 µM; activation: at the top concentration

Chain of Rap guanine nucleotide exchange factor 3 (Homo sapiens) (O95398 whole entry, looked up): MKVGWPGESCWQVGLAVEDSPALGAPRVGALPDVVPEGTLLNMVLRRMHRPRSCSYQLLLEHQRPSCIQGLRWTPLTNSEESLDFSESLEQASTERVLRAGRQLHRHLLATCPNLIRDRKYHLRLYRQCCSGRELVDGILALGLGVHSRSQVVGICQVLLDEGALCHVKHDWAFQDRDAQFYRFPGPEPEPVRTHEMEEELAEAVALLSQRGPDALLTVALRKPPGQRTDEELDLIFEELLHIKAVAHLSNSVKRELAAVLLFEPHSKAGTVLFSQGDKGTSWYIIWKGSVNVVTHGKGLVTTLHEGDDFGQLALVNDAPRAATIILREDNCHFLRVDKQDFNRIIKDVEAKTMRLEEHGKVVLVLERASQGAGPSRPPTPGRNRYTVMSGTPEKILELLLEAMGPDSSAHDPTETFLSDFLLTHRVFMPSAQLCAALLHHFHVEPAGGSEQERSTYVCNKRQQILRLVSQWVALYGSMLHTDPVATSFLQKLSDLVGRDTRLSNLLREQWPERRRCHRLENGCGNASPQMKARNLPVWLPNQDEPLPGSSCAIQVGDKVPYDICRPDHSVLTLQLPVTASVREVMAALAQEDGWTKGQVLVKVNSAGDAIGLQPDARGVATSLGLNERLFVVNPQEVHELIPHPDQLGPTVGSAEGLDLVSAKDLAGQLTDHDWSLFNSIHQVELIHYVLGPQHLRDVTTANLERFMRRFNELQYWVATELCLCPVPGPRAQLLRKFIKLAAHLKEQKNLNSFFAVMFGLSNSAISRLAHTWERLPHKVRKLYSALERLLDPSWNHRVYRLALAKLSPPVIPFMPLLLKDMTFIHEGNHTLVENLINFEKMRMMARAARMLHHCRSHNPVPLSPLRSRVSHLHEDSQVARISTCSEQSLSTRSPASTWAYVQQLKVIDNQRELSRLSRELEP

activation, inactive:
Oc1ccc(NCc2ccc(OCc3ccccc3Cl)cc2)cc1 21.3%
Cc1cccc(C(=O)N=c2c(C#N)cc3c(=O)n4cccc(C)c4nc3n2Cc2ccco2)c1 -2.77%
N#CC(c1nc2ccccc2nc1OCCO)S(=O)(=O)c1ccccc1 (stereo unspecified) -2.87%
COc1ccc(/C=N\Nc2ccc([N+](=O)[O-])cc2)c(C(=O)O)c1OC -2.85%
COc1cc(/C=N/NC(=O)c2ccccc2O)ccc1OCC(=O)Nc1ccccc1 -3.35%
CCCCC(CC)COC1(c2ccccc2)OC(=O)c2ccccc21 (stereo unspecified) -8.89%
O=C(C=Cc1ccccc1)c1c[nH]c2ccccc2c1=O 8.78%
CC1CCC(NC(=O)Cn2c3c(c(-c4ccccc4Cl)cc2=O)CCC3)CC1 (stereo unspecified) -11.1%
Nc1ccc(SC(F)(F)F)cc1C(=O)c1ccccc1 -10.9%
O=C(N/N=C/c1ccc(O)c([N+](=O)[O-])c1)C1CC1(c1ccccc1)c1ccccc1 (stereo unspecified) -4.49%
O=C(c1ccc(-c2nnc(Nc3cccc(Cl)c3)c3ccccc23)cc1)N1C[C@H]2C[C@H](C1)c1cccc(=O)n1C2 0.723%
O=C(NNc1c2ccccc2nc2ccccc12)c1ccccc1O -4.38%
CC1=C(C(=O)OC(C)C)C(c2ccc(C)o2)C(C(=O)OC(C)C)=C(C)N1 -5.45%
O=C(Cc1ccc(Cl)cc1)N/N=C/c1ccc(O)c(O)c1 -3.77%
CCOc1ccc(S(=O)(=O)Nc2cc(NS(=O)(=O)c3ccc(OCC)cc3)cc(C(=O)O)c2)cc1 5.68%
C[C@H](c1ccccc1)N1C[C@H](COCc2ccccc2)Oc2cc(N3CC[C@@H](O)C3)ccc2S1(=O)=O 5.86%
